Measurements taken from publication PMC9838217, “Structure of SALL4 zinc finger domain reveals link between AT-rich DNA binding and Okihiro syndrome”.
Substitutions are numbered along the chain they refer to.

Columns and labels:
Test in all cases: HT-SELEX; high values mean tight binding
Conditions in all cases: protein: recombinant; vector His6-GST; dsDNA, one strand shown
[1] = biological target: T1, SALL4 ZFC4 WT (HT-SELEX) (Mus musculus, UniProt Q8BX22 870-940)
T1 sequence: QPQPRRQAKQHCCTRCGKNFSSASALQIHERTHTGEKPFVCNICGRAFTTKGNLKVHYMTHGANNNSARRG
Summary of the method: (§1)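 For each canonical k-mer, binding signal is the read fraction as fold change versus the initial random library. Data came from up to 6 triplicate cycles in which purified recombinant mouse SALL4 zinc finger cluster 4 (residues 870–940, 1 µg) was incubated 10 min at room temperature with library DNA (1.5 µg first cycle, 200 ng later) in 100 µl of 10 mM Tris–HCl pH 7.5, 50 mM NaCl, poly(dI-dC), DTT, followed by Ni2+ bead capture, PCR amplification, MiSeq sequencing and a 6-mer scan.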

[2] = biological target: T2, SALL4 ZFC4 R900W (HT-SELEX) (Mus musculus, UniProt Q8BX22 870-940, R900W)
T2 sequence: T1 sequence with R31W
Summary of the method: as §1

[3] = biological target: T3, SALL4 ZFC4 G921D (HT-SELEX) (Mus musculus, UniProt Q8BX22 870-940, G921D)
T3 sequence: T1 sequence with G52D
Summary of the method: as §1

Sequence	binding signal [1] [fold-change vs cycle 0]	binding signal [2] [fold-change vs cycle 0]	binding signal [3] [fold-change vs cycle 0]
ACCAAA	1.09 ± 0.0301	1.17 ± 0.0218	1.18 ± 0.044
AAAGCT	1.01 ± 0.0609	1.13 ± 0.0411	1.17 ± 0.0323
ACCTAC	0.796 ± 0.0505	0.908 ± 0.0415	0.957 ± 0.0179
AGATCT	1.31 ± 0.115	1.45 ± 0.063	1.47 ± 0.0799
GATTGA	1.34 ± 0.0367	1.46 ± 0.0217	1.43 ± 0.0387
ATAATC	2.69 ± 0.205	2.05 ± 0.113	1.81 ± 0.145
ACGATA	1.28 ± 0.0502	1.3 ± 0.0452	1.26 ± 0.0543
ATTTGA	1.85 ± 0.0312	1.79 ± 0.0613	1.65 ± 0.0905
ACTAGC	0.648 ± 0.0227	0.764 ± 0.0235	0.825 ± 0.0195
GATTAC	1.43 ± 0.106	1.54 ± 0.0979	1.45 ± 0.0912
GGTAAC	0.927 ± 0.0412	1.08 ± 0.0236	1.06 ± 0.0314
AAAGGT	1.26 ± 0.075	1.41 ± 0.06	1.29 ± 0.0787
ATTGCG	0.438 ± 0.0111	0.47 ± 0.0102	0.614 ± 0.0595
CCGAGA	0.385 ± 0.0394	0.459 ± 0.0241	0.548 ± 0.059
GGTACC	0.421 ± 0.0151	0.521 ± 0.0308	0.608 ± 0.0352
TCACAA	1.2 ± 0.0727	1.32 ± 0.0623	1.29 ± 0.11
CAATAC	1.22 ± 0.0144	1.3 ± 0.0388	1.29 ± 0.0522
ATTACA	2.21 ± 0.144	2.06 ± 0.11	1.82 ± 0.177
AAGCAA	1.18 ± 0.0487	1.24 ± 0.0583	1.23 ± 0.0475
ACGACT	0.624 ± 0.0259	0.718 ± 0.0114	0.813 ± 0.0216
CACATC	0.757 ± 0.0342	0.861 ± 0.0321	0.929 ± 0.0433

Sequence	binding signal [1] [fold-change vs cycle 0]	binding signal [2] [fold-change vs cycle 0]	binding signal [3] [fold-change vs cycle 0]
TCAAAA	1.67 ± 0.118	1.58 ± 0.0814	1.5 ± 0.116
ACATAT	2.28 ± 0.213	1.97 ± 0.122	1.75 ± 0.16
CGAATC	0.662 ± 0.00887	0.742 ± 0.0291	0.827 ± 0.0621
AAGGAC	0.805 ± 0.0174	0.941 ± 0.0375	0.9757 ± 0.00429
ATGTTA	2.16 ± 0.126	2.08 ± 0.106	1.83 ± 0.212
CATAGG	0.854 ± 0.0242	0.918 ± 0.0253	0.978 ± 0.022
GACGAA	0.609 ± 0.00641	0.72 ± 0.0219	0.7905 ± 0.00753
ATGCTA	1.28 ± 0.0551	1.34 ± 0.0761	1.31 ± 0.0688
GTGAAA	1.16 ± 0.0303	1.27 ± 0.0355	1.19 ± 0.0481
GACTCC	0.5 ± 0.00838	0.594 ± 0.00754	0.705 ± 0.0401
ACGATC	0.662 ± 0.038	0.773 ± 0.0211	0.907 ± 0.0183
GTAACA	1.36 ± 0.0267	1.52 ± 0.0694	1.39 ± 0.0863
ACTGTA	1.35 ± 0.031	1.49 ± 0.0592	1.38 ± 0.111
TAATTA	4.1 ± 0.33	2.77 ± 0.208	2.33 ± 0.317
ACACAT	1.25 ± 0.0206	1.33 ± 0.0439	1.32 ± 0.0216
CTGGGA	0.455 ± 0.0297	0.528 ± 0.00656	0.594 ± 0.0357
TACACA	1.21 ± 0.07	1.3 ± 0.0721	1.29 ± 0.0617
TCACCA	0.829 ± 0.0293	0.931 ± 0.0104	0.988 ± 0.0172
CATAAC	1.83 ± 0.124	1.43 ± 0.0541	1.37 ± 0.0667
AGTGGA	0.862 ± 0.03	0.954 ± 0.0352	0.964 ± 0.0435
GTTAGA	1.3 ± 0.0316	1.47 ± 0.0186	1.41 ± 0.0651

Sequence	binding signal [1] [fold-change vs cycle 0]	binding signal [2] [fold-change vs cycle 0]	binding signal [3] [fold-change vs cycle 0]
AATAGA	2.12 ± 0.0946	2.06 ± 0.0912	1.79 ± 0.161
AGTCAT	1.45 ± 0.0471	1.53 ± 0.0494	1.46 ± 0.106
AATGCC	0.502 ± 0.015	0.5601 ± 0.00429	0.704 ± 0.0636
CGTGTC	0.335 ± 0.0147	0.407 ± 0.0314	0.545 ± 0.0369
TCTCCA	0.872 ± 0.044	0.992 ± 0.0225	0.99 ± 0.0254
AAGAAT	2.15 ± 0.0737	2.2 ± 0.103	1.91 ± 0.167
TACGCA	0.51 ± 0.0296	0.54 ± 0.0242	0.668 ± 0.0555
TTCCAA	1.24 ± 0.0535	1.32 ± 0.0456	1.29 ± 0.0721
AACGAA	1.15 ± 0.0599	1.28 ± 0.0641	1.24 ± 0.054
AGCAAT	1.19 ± 0.0605	1.21 ± 0.0474	1.25 ± 0.111
ACGTAT	1.2 ± 0.0268	1.28 ± 0.0492	1.23 ± 0.0551
ATTCCC	0.877 ± 0.0328	0.943 ± 0.055	0.984 ± 0.0201
ATAGCG	0.516 ± 0.00601	0.55 ± 0.0156	0.681 ± 0.0378
AGGAAA	1.31 ± 0.0867	1.43 ± 0.085	1.35 ± 0.118
ACGAAG	0.736 ± 0.0281	0.869 ± 0.0387	0.9 ± 0.0184
AATGTC	1.08 ± 0.0855	1.21 ± 0.0715	1.22 ± 0.0672
AGCTGA	0.687 ± 0.028	0.802 ± 0.0342	0.882 ± 0.0146
ATGTGA	1.31 ± 0.0395	1.44 ± 0.0647	1.39 ± 0.0509
ATAAAC	2.24 ± 0.173	2.02 ± 0.13	1.76 ± 0.163
GCTCCA	0.305 ± 0.0228	0.37 ± 0.0101	0.505 ± 0.0396
ACAAGG	0.796 ± 0.0489	0.976 ± 0.041	0.945 ± 0.0282

Sequence	binding signal [1] [fold-change vs cycle 0]	binding signal [2] [fold-change vs cycle 0]	binding signal [3] [fold-change vs cycle 0]
CCTTAA	1.32 ± 0.0558	1.49 ± 0.018	1.37 ± 0.0901
AGAGTG	0.822 ± 0.0341	0.925 ± 0.0332	0.97 ± 0.0268
CGGTTC	0.342 ± 0.0141	0.423 ± 0.038	0.53 ± 0.0844
AAGCTT	1.18 ± 0.0611	1.27 ± 0.0133	1.24 ± 0.0566
TAGAGA	1.42 ± 0.0253	1.54 ± 0.113	1.48 ± 0.0729
CTAGGC	0.314 ± 0.00866	0.38 ± 0.00705	0.509 ± 0.0429
CCATCG	0.385 ± 0.00824	0.438 ± 0.0205	0.557 ± 0.0511
GAAGGC	0.304 ± 0.0244	0.39 ± 0.0131	0.522 ± 0.0691
AGCCCT	0.343 ± 0.0204	0.423 ± 0.0426	0.56 ± 0.0891
ACGCAT	0.526 ± 0.0513	0.556 ± 0.0269	0.714 ± 0.0322
ATCTTG	1.3 ± 0.0534	1.44 ± 0.0813	1.38 ± 0.0795
ACCCTA	0.864 ± 0.0329	0.973 ± 0.0359	0.982 ± 0.053
AACGCA	0.504 ± 0.0712	0.544 ± 0.00766	0.669 ± 0.0225
ATCTCA	1.42 ± 0.0416	1.5 ± 0.0539	1.43 ± 0.0584
ATCGGG	0.397 ± 0.0233	0.457 ± 0.0142	0.568 ± 0.0671
CCTCTA	0.817 ± 0.034	0.915 ± 0.0455	0.953 ± 0.0421
AAGTCT	1.259 ± 0.00421	1.4 ± 0.0184	1.38 ± 0.0691
CAACAG	0.698 ± 0.0379	0.824 ± 0.0446	0.869 ± 0.0293
AGGGGA	0.532 ± 0.0414	0.608 ± 0.0303	0.671 ± 0.0432
CTCAAG	0.858 ± 0.0354	1.02 ± 0.032	1.04 ± 0.0506
AAAAGT	1.71 ± 0.0529	1.76 ± 0.0934	1.58 ± 0.113
